Screening data from PubChem.
Pf Dd2 inh: qHTS Primary assay for Inhibitors of Plasmodium falciparum Dd2 growth in vitro; P. falciparum Dd2 growth, SYBR Green, 72 h; Potency, µM (highest dose often 28.9 µM), usual class: inhibitors; 120,000 tested, 4.3% active; active = well fitted inhibition curve with a large enough effect; note: nearly all actives have a fitted effect of over 65% in size
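Readout: SYBR Green fluorescence, 485 nm excitation, 535 nm emission, after ~16 h lysis at 37C. Before that, Dd2-infected red cells (2.5% hematocrit) grew 72 h with compound, 29 uM top final concentration.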
Numbers stand for hits; [ ] = remark or other dose. This is one part of a sample in which hits are shown more often than they occur.

What do the screens show for `O=C(O)Cc1cc(C2CCN(Cc3cn(-c4ccccc4)nn3)CC2)n[nH]1`?
Pf Dd2 inh: inactive

How did CC(=O)N1Cc2ccccc2CC2(CCCN(C)C2)C1 (centres undefined) do in these assays?
Pf Dd2 inh: inactive

What do the screens show for `NC(=O)c1ccnc(-c2cc(NCc3ccccn3)nc3[nH]ccc23)c1`?
Pf Dd2 inh: inactive

What do the screens show for `CCOc1cc(C(=O)N2CCc3c([nH]c4ccccc34)C2c2ccccc2)cc(OCC)c1OCC` (centres undefined)?
Pf Dd2 inh: 2µM

What do the screens show for `O=C(CSc1ncc(CO)n1Cc1ccccc1)Nc1nc2ccccc2s1`?
Pf Dd2 inh: inactive

How did O=C(O)c1ccccc1C(=O)N1CC[C@H]2COC(=O)N2c2cc(F)ccc2C1 do in these assays?
Pf Dd2 inh: inactive

What do the screens show for `CN(Cc1nc(COc2ccccc2)no1)CC1(N2CCOCC2)CCCCC1`?
Pf Dd2 inh: 8.9µM

Results for COCc1noc(CC2CCOC3(CCN(C(=O)NCc4ccc(OC)cc4)CC3)C2)n1 (centres undefined) ?
Pf Dd2 inh: inactive

Results for CCOC(=O)c1c(NC(=O)CSc2cn(CCNC(=O)c3ccc(OCC)cc3)c3ccccc23)sc2c1CCCC2 ?
Pf Dd2 inh: inactive

How did CNC(=O)[C@@H]1C[C@H](n2cc(CNC(=O)Nc3cccc(Cl)c3)nn2)CN1 do in these assays?
Pf Dd2 inh: inactive

What do the screens show for `CCn1ncc(N2CCCC(CC(=O)NCCc3ccccc3)C2)cc1=O` (centres undefined)?
Pf Dd2 inh: inactive

How did Cc1ccc(C(=O)N2C[C@@H](Oc3ccccc3)C[C@@H]2C(=O)N2CCOCC2)cn1 do in these assays?
Pf Dd2 inh: inactive

What do the screens show for `COc1cccc2c1OCC(C(=O)N1CCC(Cn3cc(C)cn3)CC1)C2` (centres undefined)?
Pf Dd2 inh: inactive

How did COc1ccc(-n2nc(C3CCCN(CCC(C)C)C3)[nH]c2=O)cc1 (centres undefined) do in these assays?
Pf Dd2 inh: inactive

Results for COCCN1CCCCCC(O)c2cc(C(=O)NCCc3ccncc3)ccc21 (centres undefined) ?
Pf Dd2 inh: inactive

Results for Cc1ccccc1-c1cnc2[nH]cc(CC(=O)NCc3cccnc3)c2c1 ?
Pf Dd2 inh: inactive

Results for Cc1nccn1CCNC(=O)C1CCCCC(=O)N1Cc1ccccc1 (centres undefined) ?
Pf Dd2 inh: inactive

What do the screens show for `CN(C)C(=O)c1cc(-c2ccc(S(C)(=O)=O)cc2)nc2c1cnn2C`?
Pf Dd2 inh: inactive

What do the screens show for `CC(C)c1ccc(N2C(=S)N[C@H]3[C@@H](O)[C@H](O)C[C@@H](C(=O)N(C)Cc4ccccc4)[C@H]32)cc1`?
Pf Dd2 inh: 13µM

Results for COc1ccc(C(=O)c2cn(Cc3cccc(C)c3)c3cc4c(cc3c2=O)OCCO4)cc1OC ?
Pf Dd2 inh: 7.9µM

Results for CCNCc1ccc(-c2ccc(F)cc2)o1 ?
Pf Dd2 inh: inactive

What do the screens show for `CCOC(=O)c1c(C)[nH]c(C)c1S(=O)(=O)N1CCCC(C(=O)N2CCN(c3cc(C)ccc3C)CC2)C1` (centres undefined)?
Pf Dd2 inh: 1.3µM

How did CCOC(=O)c1cnc2ccc(Br)cc2c1NCCN1CCOCC1 do in these assays?
Pf Dd2 inh: inactive

Results for CCOC(=O)c1c(NC(=O)CSc2cn(CCNC(=O)c3ccc(OC)cc3)c3ccccc23)sc2c1CCC2 ?
Pf Dd2 inh: 13µM

Results for CNC(=O)N1CCCCCCn2c(nnc2-c2ccc(F)cc2)CC1 ?
Pf Dd2 inh: inactive

How did COc1ccc(-c2nc3ccc(Cl)cn3c2Nc2ccc(C)cc2)cc1 do in these assays?
Pf Dd2 inh: inactive

How did O=[S+]1([O-])NC2(CCN(Cc3ccncc3)C2)CNc2ccccc21 (centres undefined) do in these assays?
Pf Dd2 inh: inactive

What do the screens show for `O=C(C1CC1)N1CC[C@](O)(c2ccccc2)[C@H](N2CCCC2)C1`?
Pf Dd2 inh: inactive[5.79 µM]

Results for Cn1cc(S(=O)(=O)c2cccc(Cl)c2)c(=O)c2cc(F)c(N3CCN(c4ccccc4)CC3)cc21 ?
Pf Dd2 inh: inactive

Results for C[C@]1(O)CCN(Cc2ccc(-c3ccccc3C#N)o2)C[C@@H]1O ?
Pf Dd2 inh: inactive

How did Cc1ccc(C)c(N2CCN(C(=O)C3CCN(S(=O)(=O)c4ccc5[nH]c(=O)oc5c4)CC3)CC2)c1 do in these assays?
Pf Dd2 inh: 5.6µM

Results for COCCn1c(Cn2nc3n(c2=O)CCCCC3)nnc1C1CC(N)C1 (centres undefined) ?
Pf Dd2 inh: inactive

How did Cc1ccc(Nc2c(-c3ccc(C)cc3)nc3c(C)cccn23)cc1 do in these assays?
Pf Dd2 inh: inactive
